Compound activity as filed in PubChem BioAssay.
Luc counter: blocks Kinase-Glo luciferase, a counter-screen artifact; Q27757; Kinase-Glo luciferase, ATP luminescence, 8 min; Potency, µM (series often up to 38.3 µM), inactives show top-dose activity change, negative = inhibition, actives largely listed as inhibitors; 200,000 compounds, 0.28% hits; AID 1379; also: % is scaled to controls: 0 for no effect and ±100 for the full control effect; nearly all actives have a fitted effect of over 60% in size
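Light output from Kinase-Glo luciferase with luciferin and 10 uM ATP in 50 mM imidazole pH 7.2, KCl, MgCl2, Tween 20, BSA; compound pin-delivered, 8-min ambient incubation, then luminescence read.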
FLuc modulator: firefly luciferase modulation, counter-screen for miR-21 project. Potency, µM (top dose mostly 57.5 µM), for the others: top-dose activity change, negative = inhibition, actives largely listed as inhibitors. AID 588342. purified FLuc, Km substrates, luminescence inhibition. 360,000 compounds, 6.9% hits;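 also: plate controls were vehicle for no effect and reference inhibitor for full effect; nearly all actives have a fitted effect of over 55% in size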
Target sequence (P08659 whole entry, looked up): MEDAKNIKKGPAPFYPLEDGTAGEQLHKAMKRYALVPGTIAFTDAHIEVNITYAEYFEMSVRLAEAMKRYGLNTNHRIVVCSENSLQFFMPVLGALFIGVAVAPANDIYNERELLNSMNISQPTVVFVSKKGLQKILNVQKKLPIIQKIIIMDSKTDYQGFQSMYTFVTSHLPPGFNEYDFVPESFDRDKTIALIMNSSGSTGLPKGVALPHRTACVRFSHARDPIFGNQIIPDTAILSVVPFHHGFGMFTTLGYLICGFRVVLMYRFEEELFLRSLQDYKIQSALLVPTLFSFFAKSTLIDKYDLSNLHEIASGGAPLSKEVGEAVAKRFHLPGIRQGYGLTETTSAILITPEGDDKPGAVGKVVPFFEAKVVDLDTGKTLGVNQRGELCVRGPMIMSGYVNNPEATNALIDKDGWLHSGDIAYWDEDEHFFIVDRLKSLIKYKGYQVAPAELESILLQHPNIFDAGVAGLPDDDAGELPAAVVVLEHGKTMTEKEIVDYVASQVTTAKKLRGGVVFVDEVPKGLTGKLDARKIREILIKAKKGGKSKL
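Biochemical qHTS of compounds, final roughly 60 µM downward over six points, against 10 nM purified firefly luciferase using Km concentrations of substrates (10 uM D-luciferin, 10 uM ATP) in Tris acetate pH 7.5 buffer; luminescence output.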
NPC1 prom act: activators of NPC1 promoter. 320,000 compounds, 2.4% hits. Huh7 NPC1 promoter luciferase reporter, 24 h. AID 485313. Potency, µM (doses to about 9.22 µM), for inactives: at the highest dose activation, actives largely listed as activators; also: % of control where 0% means no effect; nearly all actives have a fitted effect of over 60% in size
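NPC1 promoter–luciferase Huh7 cells; 24 h compound; luminescence.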
Rab9 prom act: activators of Rab9 promoter; Huh7 Rab9 promoter-luciferase reporter, luminescence, 24 h; Potency, µM (titrated, usually from 9.22 µM), for the others: top-dose activation, negative = inhibition, usual class: activators; 320,000 compounds, 2.8% hits; also: % of control where 0% means no effect; nearly all actives have a fitted effect of over 60% in size
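Quantitative HTS format; Huh7 Rab9-luciferase reporter cells (1500/well) receive compound 2 h post-plating, incubate 24 h at 37 °C, then get luciferase reagent for 10 min before luminescence reading.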
SMN2 splice up: enhancers of SMN2 splice variant expression; HEK293 SMN2-luciferase splicing reporter, luminescence, 30-36 h; Potency, µM (top dose mostly 46.1 µM), without a hit: at the top dose activity change, positive = activation, usual class: activators; 210,000 compounds, 2.8% hits; also: % of control where 0% means no effect; nearly all actives have a fitted effect of over 55% in size
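HEK293 cells carry an SMN2 […]–luciferase reporter in which exon 7 inclusion puts luciferase in frame. Cells were plated 10-12 h before compound addition, then incubated 30-36 h at 37C. ONE-Glo luminescence was read; sodium butyrate at 4.5 mM final served as control.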
ELG1 genotox: genotoxicity induction in ELG1-luciferase HEK293T cells; HEK293T ELG1-luciferase reporter, luminescence, 16 h; Potency, µM (highest dose often 46 µM), for inactives: at the highest dose activity change, positive = activation, usual class: activators; 330,000 compounds, 1.3% hits; AID 504466; also: % of control where 0% means no effect; nearly all actives have a fitted effect of over 60% in size
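DMSO vehicle served as control against compound-treated ELG1-luciferase HEK293T cells; exposure lasted 16 hr at 37 °C and 5% CO2, followed by ONE-Glo luminescence detection after 30 min.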
* marks the source's active call; other numbers are inactive results; ? = inconclusive; . = no result shown; [ ] = dose if it differs, or a comment. An excerpt weighted towards active compounds, which were near 7.5% of everything screened. Calls follow the shape of the dose curve; as a rule, active = well fitted curve in the direction sought with a large enough effect; inconclusive = small, poorly fitted or top-dose-only effect, or another doubt; inactive = no such curve, though single readings can be large; an effect the other way counts as inactive or inconclusive. Potency is read from the fitted curve at half-maximal effect.

SMILES | Luc counter | FLuc modulator | NPC1 prom act | Rab9 prom act | SMN2 splice up | ELG1 genotox
O=C(N/N=C/c1cc([N+](=O)[O-])ccc1O)c1c[nH]c2ccccc12 | . | -9.5% | -0.4% | -2.7% | . | 15.5%
COc1ccccc1S(=O)(=O)Nc1cccc(-c2nnc3n2CCCCC3)c1 | 5.9% | 1.5% | -3.0% | -10.0% | -3.4% | -1.4%
COC(=O)c1ccc(NC(=O)n2ncc3c(C)cccc32)cc1 | . | -1.3% | . | . | . | .
CCOc1ccccc1NC(=O)CN(C)S(=O)(=O)c1ccc(C(=O)N2CCOCC2)s1 | . | 5.9% | . | . | . | .
COc1ccc2oc(=O)c(C(=O)N3CCN(c4ccccc4)CC3)cc2c1 | -3.6% | ? | 2.8% | 2.8% | 15.1% | 27.7%
CCOc1ccc(NC(=O)Cn2c(=O)oc3cc(S(=O)(=O)N4CCC(C)CC4)ccc32)cc1 | . | ? | . | . | -25.9% | .
CC(C)(C)C(=O)Nc1ccc(NC(=O)c2ccco2)nc1 | . | 0.169µM* | -34.4% | -39.4% | . | ?
CCC(C)NC(=O)C(=O)Nc1c2c(nn1-c1ccccc1)CS(=O)(=O)C2 (configuration not stated) | . | -5.0% | . | . | . | .
N#C/C(=C\c1cccc(O)c1)C(=O)Nc1ccc2c(c1)OCCO2 | . | 0.477µM* | 1.3% | 6.7% | . | 15.6%
O=C(N/N=C/c1c[nH]c2ccccc12)c1ccc(O)c(O)c1 | . | 2.39µM* | -2.2% | 8.8% | . | -0.4%
CCCNC(=O)C1CCC(Cn2c(=O)c3sccc3n(CC(=O)N3CCCC(C)C3)c2=O)CC1 (configuration not stated) | . | 3.1% | . | . | . | .
O=C(Nc1ccccn1)c1ccc(Cl)s1 | . | ? | 2.24µM* | 3.98µM* | . | ?
Cc1ccc(NC(=O)c2ccc(F)c(S(=O)(=O)N3CCc4ccccc4C3)c2)cc1F | . | -2.7% | . | . | . | .
CCC(C)C(NS(=O)(=O)c1ccc(C)cc1)C(=O)N1CCOCCOCCOCC1 (configuration not stated) | . | 0.4% | -3.1% | -2.9% | . | -4.2%
Cc1cccc(NC(=O)/C(C#N)=C/c2ccc(Cl)cc2)n1 | . | 2.39µM* | 1.0% | -0.1% | . | -3.3%
CN(C)S(=O)(=O)c1cccc(NC(=O)c2c[nH]c3ccccc23)c1 | . | 21.3µM* | 15.4% | 16.8% | . | -11.6%
COc1cc(C(=O)Nc2ccc3c(c2)N(C(=O)CN2CCN(C)CC2)c2ccccc2CC3)cc(OC)c1OC | . | 0.3% | -1.8% | -4.6% | . | ?
Cc1noc(C)c1C(=O)OCC(=O)c1cc(C)n(Cc2ccccc2Cl)c1C | -9.9% | 10.7µM* | ? | ? | -21.1% | 16.4µM*
O=C(/C=C/c1ccc(Cl)cc1)NC1CC2CCC1C2 (configuration not stated) | -2.4% | 23.9µM* | 6.9% | 11.1% | 3.4% | ?
CC(=O)Oc1ccc(/C=N/NC(=S)Nc2ccccc2)cc1 | 0.0% | ? | 3.16µM* | 3.98µM* | 11.2µM* | 9.2µM*
O=C(Nc1ccccc1F)c1ccc(-c2cccc([N+](=O)[O-])c2)o1 | . | 13.5µM* | ? | ? | . | ?
O=C(NCC1CCCCC1)c1cc2ccccc2cc1O | . | 12µM* | ? | 27.0% | . | -0.3%
Cc1ccc(S(=O)(=O)N/N=C\c2ccc3c(c2)OCO3)cc1C | . | -12.2% | 0.8% | -3.1% | . | 4.2%
COc1ccc(/C=N/NC(=O)c2ccn[nH]2)cc1CSc1ccccn1 | . | 10.7µM* | ? | ? | . | ?
CC(C)c1cc(-c2nc(-c3cccc(Cl)c3)no2)n[nH]1 | . | 6.75µM* | . | . | . | .
Cc1nc(C)c(-c2ccc(SCc3ccccc3F)nn2)s1 | . | 10.7µM* | ? | ? | . | ?
CC(C)(C)c1ccc(-c2csc(NNC3=NCCCCC3)n2)cc1 | -4.2% | 15.1µM* | 2.1% | -0.8% | -14.8% | ?
Cc1ccc(C(=O)CNc2ccc(C)c(Cl)c2)cc1 | -2.3% | ? | 12.8% | 10.1% | 2.2% | ?
CS(=O)(=O)N1CCN(CC(=O)NC2CCCCC2)CC1 | -6.2% | -2.1% | -0.4% | -2.7% | . | 0.2%
